Article PMC7862700, “An all-to-all approach to the identification of sequence-specific readers for epigenetic DNA modifications on cytosine”

Assays:
Test in all cases: DAPPL (digital affinity profiling via proximity ligation, sequencing); 10 mM Tris-HCl pH 7.5, 50 mM NaCl, 1 mM DTT, 4% glycerol, room temperature, 30 min; GST-TFs on glutathione beads, 16-mer random dsDNA library, 0.1% formaldehyde crosslink after washing; high values mean tight binding
FEV = target: T1, FEV (Homo sapiens, UniProt Q99581 1-238); details: protein: recombinant; tags: N-terminal GST; dsDNA, one strand shown
T1 sequence: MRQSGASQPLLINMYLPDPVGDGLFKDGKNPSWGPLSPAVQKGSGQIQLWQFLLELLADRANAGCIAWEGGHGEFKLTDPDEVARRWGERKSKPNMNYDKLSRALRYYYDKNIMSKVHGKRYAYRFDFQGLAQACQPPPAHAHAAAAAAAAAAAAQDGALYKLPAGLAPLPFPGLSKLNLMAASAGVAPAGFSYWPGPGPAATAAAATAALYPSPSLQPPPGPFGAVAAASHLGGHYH
Summary of the method: (§1)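 In yeast, human transcription factors were expressed with a GST fusion, then pulled down on glutathione beads and given DNA barcodes. Pooled with a tag-only sample, they were exposed to 200 nmole of a 16-mer random double-stranded DNA library (Tris/NaCl/DTT/glycerol buffer, room temperature, 30 min), washed, crosslinked with 0.1% formaldehyde, proximity-ligated using BsaI/T4 ligase for 1 h at 37 °C, PCR-amplified and read on an Illumina NextSeq500. Each hexamer's frequency of reads for a factor, divided by the matching frequency for the tag-only sample, gives the binding signal.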

ETV5 = ETV5 (Homo sapiens, UniProt P41161 1-510); details: protein: recombinant; tags: N-terminal GST; dsDNA, one strand shown
Summary of the method: as §1

HSF1 = HSF1 (Homo sapiens, UniProt Q00613 1-529); details: protein: recombinant; tags: N-terminal GST; chain copies: 3; dsDNA, one strand shown
Summary of the method: as §1

SPIC = target: T2, SPIC (Homo sapiens, UniProt Q8N5J4 1-248); details: protein: recombinant; tags: N-terminal GST; dsDNA, one strand shown
T2 sequence: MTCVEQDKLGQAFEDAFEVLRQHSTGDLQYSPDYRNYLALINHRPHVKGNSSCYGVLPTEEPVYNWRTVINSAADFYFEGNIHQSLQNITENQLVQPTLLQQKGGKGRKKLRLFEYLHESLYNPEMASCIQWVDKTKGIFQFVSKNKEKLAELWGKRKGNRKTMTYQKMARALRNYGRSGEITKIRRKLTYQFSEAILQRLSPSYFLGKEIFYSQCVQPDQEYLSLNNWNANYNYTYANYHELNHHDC
Summary of the method: as §1

ELF4 = ELF4 (Homo sapiens, UniProt Q99607 1-663); details: protein: recombinant; tags: N-terminal GST; dsDNA, one strand shown
Summary of the method: as §1

ELK4 = target: T3, ELK4 (Homo sapiens, UniProt P28324-2 1-405); details: protein: recombinant; tags: N-terminal GST; dsDNA, one strand shown
T3 sequence: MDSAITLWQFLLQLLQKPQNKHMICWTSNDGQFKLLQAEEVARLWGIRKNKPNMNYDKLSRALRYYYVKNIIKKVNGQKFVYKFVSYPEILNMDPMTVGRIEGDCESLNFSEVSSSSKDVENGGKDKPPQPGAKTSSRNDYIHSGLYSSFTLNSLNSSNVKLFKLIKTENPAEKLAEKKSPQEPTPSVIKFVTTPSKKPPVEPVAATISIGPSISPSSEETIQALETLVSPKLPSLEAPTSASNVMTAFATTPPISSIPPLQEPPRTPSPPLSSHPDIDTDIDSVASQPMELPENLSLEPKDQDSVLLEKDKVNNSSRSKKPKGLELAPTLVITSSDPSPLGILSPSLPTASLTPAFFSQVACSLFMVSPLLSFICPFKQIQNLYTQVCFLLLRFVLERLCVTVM
Summary of the method: as §1

ETV2 = target: T4, ETV2 (Homo sapiens, UniProt O00321 1-342); details: protein: recombinant; tags: N-terminal GST; dsDNA, one strand shown
T4 sequence: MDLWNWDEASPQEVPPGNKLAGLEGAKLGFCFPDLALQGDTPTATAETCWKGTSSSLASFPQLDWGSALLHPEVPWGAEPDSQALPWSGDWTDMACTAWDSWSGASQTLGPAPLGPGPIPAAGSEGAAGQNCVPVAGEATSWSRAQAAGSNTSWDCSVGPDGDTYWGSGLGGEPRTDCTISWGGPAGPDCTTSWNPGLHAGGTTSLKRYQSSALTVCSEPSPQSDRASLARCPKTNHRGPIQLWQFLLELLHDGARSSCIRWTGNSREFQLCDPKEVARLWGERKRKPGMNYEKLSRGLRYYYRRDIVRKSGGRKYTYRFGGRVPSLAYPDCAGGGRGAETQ
Summary of the method: as §1

ELF3 = target: T5, ELF3 (Homo sapiens, UniProt P78545 1-371); details: protein: recombinant; tags: N-terminal GST; dsDNA, one strand shown
T5 sequence: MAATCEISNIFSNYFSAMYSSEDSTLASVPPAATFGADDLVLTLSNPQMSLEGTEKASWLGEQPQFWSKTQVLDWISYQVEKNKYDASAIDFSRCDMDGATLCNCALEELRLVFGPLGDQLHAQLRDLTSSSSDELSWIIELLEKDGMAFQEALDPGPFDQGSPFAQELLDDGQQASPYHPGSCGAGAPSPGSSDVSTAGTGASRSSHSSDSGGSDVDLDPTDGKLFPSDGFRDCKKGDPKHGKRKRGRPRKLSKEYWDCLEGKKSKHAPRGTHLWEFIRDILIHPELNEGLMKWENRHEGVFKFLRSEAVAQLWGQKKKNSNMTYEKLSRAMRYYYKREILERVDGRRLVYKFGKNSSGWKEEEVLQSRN
Summary of the method: as §1

CRX = CRX (Homo sapiens, UniProt O43186 1-299); details: protein: recombinant; tags: N-terminal GST; dsDNA, one strand shown
Summary of the method: as §1

ETV1 = ETV1 (Homo sapiens, UniProt P50549 1-477); details: protein: recombinant; tags: N-terminal GST; dsDNA, one strand shown
Summary of the method: as §1

Sequence of CRX (O43186 whole entry): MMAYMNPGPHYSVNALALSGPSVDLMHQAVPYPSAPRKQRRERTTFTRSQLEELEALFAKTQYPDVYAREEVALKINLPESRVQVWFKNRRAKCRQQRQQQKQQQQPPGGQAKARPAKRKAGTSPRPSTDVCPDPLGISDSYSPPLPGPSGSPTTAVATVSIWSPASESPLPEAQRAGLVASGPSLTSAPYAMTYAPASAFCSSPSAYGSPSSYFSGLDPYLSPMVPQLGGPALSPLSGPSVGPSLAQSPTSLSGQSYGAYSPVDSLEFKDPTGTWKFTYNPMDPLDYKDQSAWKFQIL
Sequence of HSF1 (Q00613 whole entry): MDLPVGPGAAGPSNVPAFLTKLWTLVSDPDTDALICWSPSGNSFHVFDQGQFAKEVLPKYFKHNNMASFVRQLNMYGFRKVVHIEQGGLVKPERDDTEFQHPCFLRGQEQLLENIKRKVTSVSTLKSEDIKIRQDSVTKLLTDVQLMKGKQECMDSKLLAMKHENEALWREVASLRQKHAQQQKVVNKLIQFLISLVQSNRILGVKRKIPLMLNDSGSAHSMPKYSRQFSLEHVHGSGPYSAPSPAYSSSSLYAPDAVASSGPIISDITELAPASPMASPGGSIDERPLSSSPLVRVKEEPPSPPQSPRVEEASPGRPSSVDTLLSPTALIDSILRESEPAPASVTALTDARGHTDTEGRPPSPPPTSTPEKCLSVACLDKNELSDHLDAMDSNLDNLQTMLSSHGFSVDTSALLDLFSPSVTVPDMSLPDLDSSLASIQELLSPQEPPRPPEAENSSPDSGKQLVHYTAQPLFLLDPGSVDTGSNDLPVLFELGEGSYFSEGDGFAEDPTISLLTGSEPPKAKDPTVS
Sequence of ETV1 (P50549 whole entry): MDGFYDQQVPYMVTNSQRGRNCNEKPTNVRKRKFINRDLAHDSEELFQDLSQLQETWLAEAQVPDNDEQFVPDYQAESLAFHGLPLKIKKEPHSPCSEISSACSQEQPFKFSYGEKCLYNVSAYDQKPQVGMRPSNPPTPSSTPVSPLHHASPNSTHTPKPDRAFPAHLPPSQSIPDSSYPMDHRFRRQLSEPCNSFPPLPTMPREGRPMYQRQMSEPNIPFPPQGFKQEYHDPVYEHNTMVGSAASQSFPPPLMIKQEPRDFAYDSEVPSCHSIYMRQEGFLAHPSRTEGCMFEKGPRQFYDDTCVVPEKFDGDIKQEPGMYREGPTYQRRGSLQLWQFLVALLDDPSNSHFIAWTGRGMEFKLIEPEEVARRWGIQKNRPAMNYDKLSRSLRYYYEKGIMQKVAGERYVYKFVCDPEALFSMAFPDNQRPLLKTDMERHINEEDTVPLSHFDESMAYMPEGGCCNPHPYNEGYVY
Sequence of ETV5 (P41161 whole entry): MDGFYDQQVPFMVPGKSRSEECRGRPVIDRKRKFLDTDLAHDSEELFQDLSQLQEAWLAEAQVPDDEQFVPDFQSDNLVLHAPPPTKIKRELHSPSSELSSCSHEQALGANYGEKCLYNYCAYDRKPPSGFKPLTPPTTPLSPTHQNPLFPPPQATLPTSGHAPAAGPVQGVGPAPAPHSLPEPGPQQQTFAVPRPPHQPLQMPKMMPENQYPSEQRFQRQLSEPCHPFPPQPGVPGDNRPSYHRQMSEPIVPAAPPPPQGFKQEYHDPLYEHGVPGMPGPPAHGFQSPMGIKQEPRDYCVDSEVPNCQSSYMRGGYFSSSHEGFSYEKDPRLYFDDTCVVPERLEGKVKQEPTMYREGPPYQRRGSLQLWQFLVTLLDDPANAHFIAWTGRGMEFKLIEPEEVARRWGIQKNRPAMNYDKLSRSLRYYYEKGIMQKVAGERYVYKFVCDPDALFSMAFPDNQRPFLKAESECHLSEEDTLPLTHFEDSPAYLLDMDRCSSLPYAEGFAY
Sequence of ELF4 (Q99607 whole entry): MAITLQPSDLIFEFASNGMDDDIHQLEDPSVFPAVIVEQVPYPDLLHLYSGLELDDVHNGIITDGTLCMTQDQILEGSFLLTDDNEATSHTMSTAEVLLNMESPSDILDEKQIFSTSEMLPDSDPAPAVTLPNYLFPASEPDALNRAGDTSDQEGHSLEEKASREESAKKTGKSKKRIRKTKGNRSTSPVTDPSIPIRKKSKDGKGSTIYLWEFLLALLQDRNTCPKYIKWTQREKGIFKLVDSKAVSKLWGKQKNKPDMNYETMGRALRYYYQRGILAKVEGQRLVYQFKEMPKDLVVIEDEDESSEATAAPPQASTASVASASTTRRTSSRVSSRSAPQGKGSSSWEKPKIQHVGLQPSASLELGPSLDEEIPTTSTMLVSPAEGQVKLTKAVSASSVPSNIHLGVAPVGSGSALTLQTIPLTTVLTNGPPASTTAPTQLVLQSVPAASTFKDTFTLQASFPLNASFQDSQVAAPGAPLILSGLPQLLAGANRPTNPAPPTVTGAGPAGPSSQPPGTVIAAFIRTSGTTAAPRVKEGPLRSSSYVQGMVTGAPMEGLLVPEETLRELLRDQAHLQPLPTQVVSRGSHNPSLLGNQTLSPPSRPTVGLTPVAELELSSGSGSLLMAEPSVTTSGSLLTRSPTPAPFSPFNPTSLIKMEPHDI

For TCCAAG, the binding signal (FEV) was 1.03 fold enrichment (6-mer frequency, TF over GST control), the binding signal (ETV5) was 1.07 fold enrichment (6-mer frequency, TF over GST control) and the binding signal (HSF1) was 1.23 fold enrichment (6-mer frequency, TF over GST control). The binding signal (SPIC) was 1.11 fold enrichment (6-mer frequency, TF over GST control), the binding signal (ELF4) was 1.07 fold enrichment (6-mer frequency, TF over GST control) and the binding signal (ELK4) was 1.04 fold enrichment (6-mer frequency, TF over GST control). The binding signal (ETV2) was 1.19 fold enrichment (6-mer frequency, TF over GST control), the binding signal (ELF3) was 1.11 fold enrichment (6-mer frequency, TF over GST control) and the binding signal (CRX) was 1.2 fold enrichment (6-mer frequency, TF over GST control). The binding signal (ETV1) was 1.13 fold enrichment (6-mer frequency, TF over GST control).
